In PubChem BioAssay (EPA / NIEHS):
Activity calls are given as the source filed them. The calls were made as follows: active = hit-call score of the fitted dose curve at least 0.9, where 1 is the maximum; inactive = score below 0.9.

How the values were obtained:
[1] = target: Transcription factor E2F1 (Homo sapiens) (UniProt Q01094); assay: ATG_E2F_CIS: Attagene CIS-FACTORIAL HepG2 Assay for human E2F Transcription Factor 1 (AID 2282935); settings: HepG2 Attagene cis-reporter, E2F reporter RNA transcripts; actives raise or lower the signal
Outline: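 Gain or loss of reporter transcript, fitted against DMSO, reflects E2F1-driven transcription. Transiently transfected HepG2 dosed 24 h before RNA isolation. Quantified by fluorescent RT-PCR products separated by capillary electrophoresis.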

[2] = ATG_E_Box_CIS: Attagene CIS-FACTORIAL HepG2 Assay for human Enhancer Box (E-box) (AID 2282936); settings: HepG2 E-box cis-reporter transcription, actives raise or lower the signal
Outline: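 E-box-driven reporter transcripts measured in transiently transfected HepG2 after 24 h exposure: RNA reverse-transcribed, PCR-amplified, fluorescently labelled, digested and resolved by capillary electrophoresis. Gain or loss relative to DMSO.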

[3] = ATG_EGR_CIS: Attagene CIS-FACTORIAL HepG2 Assay for human Early Growth Response 1 (EGR1) (AID 2282938); settings: HepG2 Attagene CIS-FACTORIAL EGR reporter mRNA; actives raise or lower the signal
Outline: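 HepG2 cells transiently transfected with cis-promoter-driven multiplexed reporter transcription units; reporter mRNA measured 24 h after compound dosing by RT-PCR, 6-FAM primer extension, HpaI digestion and capillary electrophoresis. Bidirectional fit versus DMSO baseline.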

[4] = ATG_ERE_CIS: Attagene CIS-FACTORIAL HepG2 Assay for Estrogen Response Element (ERE) (AID 2282940); settings: HepG2 ERE cis-reporter, Attagene RNA transcript; actives raise or lower the signal
Outline: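 After 24 h compound treatment, RNA from transfected HepG2 cells was reverse-transcribed, reporter cDNA PCR-amplified, FAM-labelled, HpaI-cut and resolved by capillary electrophoresis. ERE-driven cis reporter transcripts reflect endogenous factors; gain or loss scored against DMSO.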

[5] = ATG_Ets_CIS: Attagene CIS-FACTORIAL HepG2 Assay for human Erythroblast Transformation Specific (ETS) (AID 2282941); settings: HepG2 ETS cis-reporter transcription, actives raise or lower the signal
Outline: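 Cis-regulated reporter mRNA induction in HepG2 (transient transfection), 24 h exposure, RT-PCR plus capillary electrophoresis detection; DMSO serves as negative control and baseline.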

[6] = target: Hepatocyte nuclear factor 3-beta (Homo sapiens) (UniProt Q9Y261); assay: ATG_FoxA2_CIS: Attagene CIS-FACTORIAL HepG2 Assay for human Forkhead box A2 (FOXA2) (AID 2282942); settings: HepG2 cis-reporter transcription factor activity, 24 h; actives raise or lower the signal
Outline: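 HepG2 cells transiently transfected with multiple cis-regulated reporter transcription units, dosed for 24 h. Reporter mRNA measured by RT-PCR, 6-FAM labelling, HpaI digestion and capillary electrophoresis; bidirectional fitting against DMSO baseline.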

[7] = ATG_FoxO_CIS: Attagene CIS-FACTORIAL HepG2 Assay for human Forkhead box O (FoxO) (AID 2282943); settings: HepG2 Attagene cis-reporter, FoxO element, mRNA; actives raise or lower the signal
Outline: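 HepG2, transient MRTU transfection (cis element, endogenous TFs). Dose 24 h. TriZol RNA → oligo(dT) RT → PCR → 6-FAM primer extension → HpaI cut → CE. Gain/loss vs DMSO.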

[8] = ATG_GLI_CIS: Attagene CIS-FACTORIAL HepG2 Assay for human Zinc Finger Protein GLI1 (AID 2282945); settings: HepG2, Attagene cis-factorial reporter mRNA, GLI element; actives raise or lower the signal
Outline: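 Bidirectional curve fits relative to DMSO, using reporter mRNA levels from RT-PCR plus capillary electrophoresis. Cells were HepG2 transiently carrying cis-regulated reporter constructs, harvested 24 h after dosing.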

[9] = target: Bile acid receptor (Homo sapiens) (UniProt Q96RI1); assay: ATG_IR1_CIS: Attagene CIS-FACTORIAL HepG2 Assay for human Nuclear Receptor Subfamily 1 Group H Member 4 (NR1H4), IR1 submotif (AID 2282946); settings: IR1 reporter transcription, actives raise or lower the signal
Outline: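 HepG2 cells transiently transfected with multiplexed cis-element reporter units read endogenous transcription factor activity. After 24 h compound exposure, reporter mRNA was quantified by RT-PCR, fluorescent labelling, HpaI digestion and capillary electrophoresis; bidirectional fitting versus DMSO baseline.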

[10] = ATG_ISRE_CIS: Attagene CIS-FACTORIAL HepG2 Assay for human Interferon Regulatory Factor 1 (IRF1) binding to an Interferon-Stimulated Response Element (ISRE) (AID 2282948); settings: HepG2 ISRE cis-reporter (Attagene), mRNA transcription readout; actives raise or lower the signal
Outline: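 Multiplexed mRNA reporter readout in human liver HepG2 cells: cis-element-driven reporters transfected, compound added for 24 h, transcripts amplified, fluorescently labelled and sized by capillary electrophoresis; curve fitting bidirectional against DMSO.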

[11] = ATG_M_32_CIS: Attagene CIS-FACTORIAL HepG2 Assay for M32 Transcription Factor (Internal Marker) (AID 2282949); settings: HepG2 Attagene cis-factorial M32 reporter, mRNA; actives raise or lower the signal;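 also: background control marker of the multiplexed CIS panel rather than a real target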
Outline: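 HepG2 transfectants (cis-regulated reporter transcription units) dosed 24 h. Reporter mRNA by RT-PCR plus CE, analysed as gain or loss relative to DMSO.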

[12] = ATG_M_06_CIS: Attagene CIS-FACTORIAL HepG2 Assay for M06 Transcription Factor (Internal Marker) (AID 2282950); settings: HepG2 Attagene CIS-FACTORIAL M06 internal marker reporter; actives raise or lower the signal
Outline: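 Serves as a background control readout. Transfected HepG2 exposed to compounds for 24 h, then reporter transcripts quantified by fluorescent RT-PCR and capillary electrophoresis. Both directions fitted against DMSO baseline.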

[13] = target: Hypoxia-inducible factor 1-alpha (Homo sapiens) (UniProt Q16665); assay: ATG_HIF1a_CIS: Attagene CIS-FACTORIAL HepG2 Assay for human Hypoxia Inducible Factor 1 (HIF1A) (AID 2282951); settings: HepG2 Attagene cis-factorial HIF1a reporter transcription; actives raise or lower the signal
Outline: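 HepG2 cells transiently transfected with multiplexed cis-promoter reporter units; reporter mRNA read 24 h after dosing by RT-PCR, 6-FAM primer-extension labelling, HpaI digestion and capillary electrophoresis. Bidirectional fit versus DMSO baseline.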

[14] = target: Hepatocyte nuclear factor 6 (Homo sapiens) (UniProt Q9UBC0); assay: ATG_HNF6_CIS: Attagene CIS-FACTORIAL HepG2 Assay for human Hepatocyte Nuclear Factor 6 (HNF6) (AID 2282952); settings: HepG2 Attagene cis-factorial HNF6 reporter transcription; actives raise or lower the signal
Outline: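 First, HepG2 cells were transfected with the multiplexed cis reporter library and dosed with chemical for 24 h. Next, RNA was reverse-transcribed, PCR-amplified and fluorescently labelled. Finally, HpaI-digested fragments were read by capillary electrophoresis.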

[15] = target: Heat shock factor protein 1 (Homo sapiens) (UniProt Q00613); assay: ATG_HSE_CIS: Attagene CIS-FACTORIAL HepG2 Assay for human Heat Shock Transcription Factor 1 (HSE) (AID 2282953); settings: HepG2 HSE cis-reporter, Attagene RNA transcription; actives raise or lower the signal
Outline: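 Endogenous transcription factor activity in transiently transfected HepG2, read as reporter mRNA by RT-PCR with fluorescent capillary electrophoresis after 24 h. Gain or loss of signal fitted versus DMSO baseline.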

[16] = ATG_MRE_CIS: Attagene CIS-FACTORIAL HepG2 Assay for human Metal Responsive Element (MRE) (AID 2282954); settings: HepG2 MRE cis-reporter transcription, Attagene multiplex; actives raise or lower the signal
Outline: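 Endogenous MRE-dependent transcription read as reporter mRNA in transiently transfected human HepG2 cells at 24 h. RNA reverse-transcribed, PCR-amplified, labelled and resolved by capillary electrophoresis; gain or loss relative to DMSO.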

[17] = ATG_M_19_CIS: Attagene CIS-FACTORIAL HepG2 Assay for M19 Transcription Factor (Internal Marker) (AID 2282939); settings: HepG2 Attagene CIS-FACTORIAL M19 internal marker reporter; actives raise or lower the signal
Outline: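 Internal marker readout, fitted in both directions against DMSO, from HepG2 cells carrying transfected cis-element reporter constructs; RT-PCR and capillary electrophoresis of reporter mRNA after 24 h exposure.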

[18] = ATG_GRE_CIS: Attagene CIS-FACTORIAL HepG2 Assay for human Glucocorticoid Response Elements (GRE) (AID 2282947); settings: HepG2 GRE cis-reporter, Attagene multiplex mRNA; actives raise or lower the signal
Outline: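 Reporter transcripts read by RT-PCR with capillary electrophoresis fluorescence after a 24 h chemical exposure of HepG2 cells transiently transfected with multiple cis-element reporter units. Gain or loss fitted against DMSO.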

[19] = ATG_GATA_CIS: Attagene CIS-FACTORIAL HepG2 Assay for human GATA Binding Protein (AID 2282944); settings: HepG2 GATA cis-element reporter, Attagene multiplex mRNA; actives raise or lower the signal
Outline: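 Reporter transcripts from a GATA cis-regulated unit, among multiplexed reporters in transfected HepG2 cells, were measured by RT-PCR with capillary electrophoresis after 24 h dosing. Induction or loss scored relative to DMSO.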

Chain of Bile acid receptor (Homo sapiens) (Q96RI1 whole entry, looked up): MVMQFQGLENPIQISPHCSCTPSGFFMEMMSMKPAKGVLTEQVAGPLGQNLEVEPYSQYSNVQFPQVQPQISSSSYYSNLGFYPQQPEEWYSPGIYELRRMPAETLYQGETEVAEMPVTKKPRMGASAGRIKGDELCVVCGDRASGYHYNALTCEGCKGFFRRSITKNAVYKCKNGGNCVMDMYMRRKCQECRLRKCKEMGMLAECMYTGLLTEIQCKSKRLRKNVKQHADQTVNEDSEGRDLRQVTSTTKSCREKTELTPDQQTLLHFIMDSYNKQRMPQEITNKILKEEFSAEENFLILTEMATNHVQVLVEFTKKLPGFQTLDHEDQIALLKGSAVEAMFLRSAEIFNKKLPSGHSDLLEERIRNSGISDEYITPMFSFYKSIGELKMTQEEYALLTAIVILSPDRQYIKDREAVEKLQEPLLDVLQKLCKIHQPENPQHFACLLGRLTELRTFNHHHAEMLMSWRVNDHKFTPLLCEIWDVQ
Chain of Transcription factor E2F1 (Homo sapiens) (Q01094 whole entry, looked up): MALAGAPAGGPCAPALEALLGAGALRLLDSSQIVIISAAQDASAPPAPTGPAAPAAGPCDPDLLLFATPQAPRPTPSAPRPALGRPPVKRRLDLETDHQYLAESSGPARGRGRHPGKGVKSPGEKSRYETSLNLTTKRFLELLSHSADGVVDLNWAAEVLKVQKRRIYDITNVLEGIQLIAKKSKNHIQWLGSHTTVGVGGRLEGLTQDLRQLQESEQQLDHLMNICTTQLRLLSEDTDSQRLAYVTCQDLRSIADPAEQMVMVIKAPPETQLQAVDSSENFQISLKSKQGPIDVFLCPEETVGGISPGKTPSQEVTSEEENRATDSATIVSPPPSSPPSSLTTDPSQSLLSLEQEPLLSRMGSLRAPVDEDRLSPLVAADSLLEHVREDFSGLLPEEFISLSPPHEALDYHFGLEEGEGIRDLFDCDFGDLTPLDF
Chain of Hepatocyte nuclear factor 3-beta (Homo sapiens) (Q9Y261 whole entry, looked up): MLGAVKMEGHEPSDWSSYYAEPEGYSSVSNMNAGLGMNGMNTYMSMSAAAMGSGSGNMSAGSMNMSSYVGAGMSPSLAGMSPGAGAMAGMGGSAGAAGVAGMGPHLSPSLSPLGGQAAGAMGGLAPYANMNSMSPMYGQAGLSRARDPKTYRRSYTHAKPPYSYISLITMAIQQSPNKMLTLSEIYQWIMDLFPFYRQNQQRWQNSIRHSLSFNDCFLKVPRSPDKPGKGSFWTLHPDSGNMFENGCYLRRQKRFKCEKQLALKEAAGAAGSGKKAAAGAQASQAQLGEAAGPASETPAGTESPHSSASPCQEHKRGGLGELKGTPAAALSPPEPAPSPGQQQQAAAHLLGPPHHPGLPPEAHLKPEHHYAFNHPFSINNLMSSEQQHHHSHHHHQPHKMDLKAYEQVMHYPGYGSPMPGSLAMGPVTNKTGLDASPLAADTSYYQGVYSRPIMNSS
Chain of Hypoxia-inducible factor 1-alpha (Homo sapiens) (Q16665 whole entry, looked up): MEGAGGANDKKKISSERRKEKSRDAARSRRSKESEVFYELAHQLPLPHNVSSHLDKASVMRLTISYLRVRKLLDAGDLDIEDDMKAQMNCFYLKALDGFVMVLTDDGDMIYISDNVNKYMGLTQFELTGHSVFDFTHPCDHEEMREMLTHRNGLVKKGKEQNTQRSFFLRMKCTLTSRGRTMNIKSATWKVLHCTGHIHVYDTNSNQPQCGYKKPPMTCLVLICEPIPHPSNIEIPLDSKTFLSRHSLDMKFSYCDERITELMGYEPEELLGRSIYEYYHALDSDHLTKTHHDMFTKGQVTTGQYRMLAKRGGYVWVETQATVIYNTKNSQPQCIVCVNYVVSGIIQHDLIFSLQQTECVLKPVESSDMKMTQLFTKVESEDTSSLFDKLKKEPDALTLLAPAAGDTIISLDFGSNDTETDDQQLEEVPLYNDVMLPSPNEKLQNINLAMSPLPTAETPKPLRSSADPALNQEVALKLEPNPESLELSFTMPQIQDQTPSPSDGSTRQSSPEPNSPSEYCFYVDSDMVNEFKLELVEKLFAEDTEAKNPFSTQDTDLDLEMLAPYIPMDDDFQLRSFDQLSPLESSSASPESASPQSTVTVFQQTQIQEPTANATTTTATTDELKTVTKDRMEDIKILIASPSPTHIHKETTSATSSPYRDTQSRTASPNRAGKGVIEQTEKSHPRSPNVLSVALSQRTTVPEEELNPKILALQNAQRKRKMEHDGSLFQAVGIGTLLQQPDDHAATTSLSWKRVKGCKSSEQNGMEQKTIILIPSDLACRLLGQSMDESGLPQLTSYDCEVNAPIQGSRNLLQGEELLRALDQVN
Chain of Hepatocyte nuclear factor 6 (Homo sapiens) (Q9UBC0 whole entry, looked up, the tested form may be a part): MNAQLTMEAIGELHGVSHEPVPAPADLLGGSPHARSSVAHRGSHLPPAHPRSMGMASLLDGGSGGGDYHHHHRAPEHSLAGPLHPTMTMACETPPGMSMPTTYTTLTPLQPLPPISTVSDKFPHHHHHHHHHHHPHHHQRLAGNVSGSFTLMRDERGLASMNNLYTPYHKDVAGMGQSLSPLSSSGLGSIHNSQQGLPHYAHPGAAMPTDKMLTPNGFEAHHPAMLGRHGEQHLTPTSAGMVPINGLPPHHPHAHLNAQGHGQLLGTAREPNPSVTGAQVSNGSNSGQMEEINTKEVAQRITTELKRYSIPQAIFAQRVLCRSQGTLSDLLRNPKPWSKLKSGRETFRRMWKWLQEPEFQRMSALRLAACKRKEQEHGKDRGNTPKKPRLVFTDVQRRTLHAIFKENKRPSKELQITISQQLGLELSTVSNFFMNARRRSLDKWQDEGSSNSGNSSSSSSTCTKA
Chain of Heat shock factor protein 1 (Homo sapiens) (Q00613 whole entry, looked up): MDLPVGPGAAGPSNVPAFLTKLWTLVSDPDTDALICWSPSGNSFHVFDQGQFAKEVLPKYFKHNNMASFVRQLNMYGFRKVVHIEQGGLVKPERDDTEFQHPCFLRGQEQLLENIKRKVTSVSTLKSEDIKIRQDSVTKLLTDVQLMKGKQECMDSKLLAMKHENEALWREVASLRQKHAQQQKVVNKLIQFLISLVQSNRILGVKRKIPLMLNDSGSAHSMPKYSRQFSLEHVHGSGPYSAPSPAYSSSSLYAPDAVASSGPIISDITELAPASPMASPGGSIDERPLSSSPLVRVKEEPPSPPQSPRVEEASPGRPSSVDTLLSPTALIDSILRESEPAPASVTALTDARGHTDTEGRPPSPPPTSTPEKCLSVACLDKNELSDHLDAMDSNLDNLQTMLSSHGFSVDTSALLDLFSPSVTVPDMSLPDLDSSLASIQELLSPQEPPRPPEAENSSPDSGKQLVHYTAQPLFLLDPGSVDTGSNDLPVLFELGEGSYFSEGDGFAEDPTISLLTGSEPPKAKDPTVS

For `CNC(=O)Oc1cccc2ccccc12`, the outcome [1] was “inactive”, the AC50 [2] was 9.92 µM (active) and the outcome [3] was “inactive”. The AC50 [4] was 50 µM (active), the outcome [5] was “inactive” and the outcome [6] was “inactive”. For the same molecule, the outcome [7] was “inactive”, the outcome [8] was “inactive” and the outcome [9] was “inactive”. The outcome [10] was “inactive”, the outcome [11] was “inactive” and the outcome [12] was “inactive”. The outcome [13] was “inactive”, the outcome [14] was “inactive” and the outcome [15] was “inactive”. The AC50 [16] was 50 µM (active).
In the case of `CC(C)Nc1nc(Cl)nc(NC(C)C)n1`, the outcome [1] is reported as “inactive”, the outcome [2] is reported as “inactive” and the outcome [3] is reported as “inactive”. The outcome [17] was “inactive”, the outcome [4] was “inactive” and the outcome [5] was “inactive”. For the same molecule, the outcome [6] was “inactive”, the outcome [7] was “inactive” and the outcome [8] was “inactive”. For the same molecule, the outcome [10] was “inactive”, the outcome [11] was “inactive” and the outcome [12] was “inactive”. For the same molecule, the outcome [13] was “inactive”, the outcome [14] was “inactive” and the outcome [15] was “inactive”. The outcome [16] was “inactive”.
With `CC(C)N1C(=O)N(c2ccccc2)CSC1=NC(C)(C)C` the outcome [1] was “inactive”, the outcome [2] was “inactive” and the outcome [3] was “inactive”. For the same molecule, the outcome [4] was “inactive”, the outcome [5] was “inactive” and the outcome [6] was “inactive”. The outcome [7] was “inactive”, the outcome [8] was “inactive” and the outcome [18] was “inactive”. For the same molecule, the outcome [10] was “inactive”, the outcome [11] was “inactive” and the outcome [12] was “inactive”. The outcome [13] was “inactive”, the outcome [14] was “inactive” and the outcome [15] was “inactive”. The outcome [16] was “inactive”.
With `CCOP(=O)(OCC)Oc1nc(Cl)c(Cl)cc1Cl` the outcome [1] was “inactive”, the outcome [2] was “inactive” and the outcome [3] was “inactive”. For the same molecule, the outcome [17] was “inactive”, the AC50 [4] was 39.1 µM (active) and the outcome [5] was “inactive”. For the same molecule, the outcome [6] was “inactive”, the outcome [7] was “inactive” and the outcome [19] was “inactive”. For the same molecule, the outcome [8] was “inactive”, the outcome [18] was “inactive” and the outcome [10] was “inactive”. For the same molecule, the outcome [11] was “inactive”, the outcome [12] was “inactive” and the outcome [13] was “inactive”. The outcome [14] was “inactive”, the outcome [15] was “inactive” and the outcome [16] was “inactive”.
In the case of `CCOC(=O)C(C)OC(=O)c1cc(Oc2ccc(C(F)(F)F)cc2Cl)ccc1[N+](=O)[O-]` (configuration not stated), the outcome [1] is reported as “inactive”, the outcome [2] is reported as “inactive” and the outcome [3] is reported as “inactive”. The outcome [17] was “inactive”, the AC50 [4] was 34.1 µM (active) and the outcome [5] was “inactive”. For the same molecule, the outcome [6] was “inactive”, the outcome [7] was “inactive” and the outcome [8] was “inactive”. The outcome [18] was “inactive”, the outcome [10] was “inactive” and the outcome [11] was “inactive”. For the same molecule, the outcome [12] was “inactive”, the outcome [13] was “inactive” and the outcome [14] was “inactive”. The outcome [15] was “inactive” and the outcome [16] was “inactive”.
With `CN=C=S` the outcome [1] was “inactive”, the outcome [2] was “inactive” and the outcome [3] was “inactive”. For the same molecule, the outcome [4] was “inactive”, the outcome [5] was “inactive” and the outcome [6] was “inactive”. The outcome [7] was “inactive”, the outcome [8] was “inactive” and the outcome [9] was “inactive”. The outcome [10] was “inactive”, the outcome [11] was “inactive” and the outcome [12] was “inactive”. For the same molecule, the outcome [13] was “inactive”, the outcome [14] was “inactive” and the outcome [15] was “inactive”. The AC50 [16] was 26.1 µM (active).
With `O=P(O)(O)CCCl` the outcome [1] was “inactive”, the outcome [2] was “inactive” and the outcome [3] was “inactive”. The outcome [17] was “inactive”, the outcome [4] was “inactive” and the outcome [5] was “inactive”. The outcome [6] was “inactive”, the outcome [7] was “inactive” and the outcome [8] was “inactive”. The outcome [9] was “inactive”, the outcome [10] was “inactive” and the outcome [11] was “inactive”. The outcome [12] was “inactive”, the outcome [13] was “inactive” and the outcome [14] was “inactive”. The outcome [15] was “inactive” and the outcome [16] was “inactive”.
For `CC1(C)CCC(=Cc2ccc(Cl)cc2)C1(O)Cn1cncn1` (configuration not stated), the outcome [1] was “inactive”, the outcome [2] was “inactive” and the outcome [3] was “inactive”. The outcome [4] was “inactive”, the outcome [5] was “inactive” and the outcome [6] was “inactive”. The outcome [7] was “inactive”, the outcome [8] was “inactive” and the outcome [18] was “inactive”. The outcome [10] was “inactive”, the outcome [11] was “inactive” and the outcome [12] was “inactive”. The outcome [13] was “inactive”, the outcome [14] was “inactive” and the outcome [15] was “inactive”. The outcome [16] was “inactive”.
